± gives the standard deviation of the averaged measurements.
Columns and labels:
Settings in all cases: concentration: 10 µM; 24 h
[1] = tested on: HCC1569; test: cell number relative to DMSO (% of DMSO); higher = more cells (less growth inhibition / toxicity)
Summary of the method: (§1)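 Cell number or H1.0 nuclear intensity appears as percent of the plate control, based on the median of replicates. Measurements came from HCC1569 and TDF cells exposed in triplicate to compounds at 10 µM for 24 h at 37 °C, then imaged in six fields per well at ×10. Positional effects were smoothed out of HCC1569 values.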

[2] = tested on: TDF; test: as above
Summary of the method: as §1

[3] = tested on: TDF; test: H1.0 immunofluorescence intensity relative to DMSO (% of DMSO); higher = stronger H1.0 induction, active = 120 or more
Summary of the method: as §1

[4] = tested on: HCC1569; test: H1.0 immunofluorescence intensity relative to DMSO (% of DMSO); higher = stronger H1.0 induction, active = 140 or more
Summary of the method: as §1
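Wherever H1.0 immunofluorescence intensity relative to DMSO is given: TDF is a line of transformed human dermal fibroblasts of mesenchymal origin.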
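Wherever cell number relative to DMSO is given: TDF denotes transformed human dermal fibroblasts of mesenchymal origin.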

Row | Compound | cell number [1] | cell number [2] | H1.0 immunofluorescence intensity [3] | H1.0 immunofluorescence intensity [4]
1 | NC(N)=NCCC[C@H](N)C(=O)O [L-Arginine] | 102 | 107 | 93.7 (inactive) | 98.6 (inactive)
2 | O=C1CCCC(=O)C1C(=O)c1ccc(C(F)(F)F)cc1[N+](=O)[O-] [2-[2-nitro-4-(trifluoromethyl)benzoyl]-1,3-cyclohexanedione] | 96.1 | 104 | 99.8 (inactive) | 101 (inactive)
3 | CC(=O)O.CSC(N)=NCCCC(N)C(=O)O [S-Methyl-L-thiocitrulline acetate] | 99.4 | 108 | 92 (inactive) | 97.5 (inactive)
4 | CCC(C)n1ncn(-c2ccc(N3CCN(c4ccc(OCC5COC(Cn6cncn6)(c6ccc(Cl)cc6Cl)O5)cc4)CC3)cc2)c1=O (stereo not given) [Itraconazole] | 79.5 | 93 | 108 (inactive) | 149 (active)
5 | CN1CCCCC1CCN1c2ccccc2Sc2ccc(S(C)=O)cc21.O=S(=O)(O)c1ccccc1 (stereo not given) [Mesoridazine besylate] | 103 | 111 | 92.4 (inactive) | 109 (inactive)
6 | CCc1cc(Cl)c(OC)c(C(=O)NCC2CCCN2CC)c1O.Cl (stereo not drawn) [S-(-)-Eticlopride hydrochloride] | 102 | 110 | 103 (inactive) | 97.8 (inactive)
7 | CN(C)C(=O)N=NC(=O)N(C)C [N,N,N',N'-Tetramethylazodicarboxamide] | 94.8 | 103 | 91.5 (inactive) | 99.2 (inactive)
8 | CCn1cc(C(=O)O)c(=O)c2cc(F)c(N3CCNC(C)C3)c(F)c21.Cl (stereo not given) [Lomefloxacin hydrochloride] | 101 | 102 | 92.2 (inactive) | 92.9 (inactive)
9 | Cl.Nc1nc2ccc(OC(F)(F)F)cc2s1 [Riluzole.HCl] | 101 | 89.9 | 96.2 (inactive) | 94.8 (inactive)
10 | CC(C)NCC(O)COc1cccc2[nH]ccc12 (stereo not drawn) [S(-)-Pindolol] | 102 | 107 | 84.4 (inactive) | 98.4 (inactive)
11 | C1CCN2CC3CC(CN4CCCCC34)C2C1.O.O.O.O.O.O=S(=O)(O)O (stereo not given) | 103 | 94.3 | 107 (inactive) | 98.4 (inactive)
12 | COC(=O)c1sccc1S(=O)(=O)Nc1ccc(Nc2ccccc2)cc1OC | 99.7 | 92.5 | 88.2 (inactive) | 112 (inactive)
13 | Cl.Cl.NCCCCN [Putrescine dihydrochloride] | 102 | 118 | 94.1 (inactive) | 98.2 (inactive)
14 | Fc1ccc(-c2c3cccc(C(F)(F)F)c3nn2Cc2ccc(F)cc2Cl)cc1 | 100 | 95.3 | 92.3 (inactive) | 102 (inactive)
15 | NC1CONC1=O (racemic) [DL-Cycloserine] | 101 | 96.8 | 92 (inactive) | 92.3 (inactive)
16 | CCCC(CCC)C(=O)[O-].[Na+] [Valproic acid sodium] | 108 | 119 | 95 (inactive) | 99.9 (inactive)
17 | c1ccc2c(-c3ccncc3)c[nH]c2c1 [Rho Kinase Inhibitor III, Rockout] | 105 | 106 | 86.9 (inactive) | 118 (inactive)
18 | Cc1ccc(C)c(-c2cc(C(F)(F)F)nn2-c2ccc(S(N)(=O)=O)cc2)c1 | 101 | 96.8 | 97.5 (inactive) | 101 (inactive)
19 | CNc1nc(-c2ccc3c(N)n[nH]c3c2)cc(N2C[C@@H](C(=O)NC3CCCCC3)CC[C@H]2C)n1 | 52.3 | 77.9 | 115 (inactive) | 161 (active)
20 | NC(=O)c1cccc(-c2cc(Nc3ccc(OC(F)(F)F)cc3)ncn2)c1 [Bcr-abl Inhibitor] | 89.5 | 92.8 | 98.5 (inactive) | 124 (inactive)
21 | COc1ccccc1N1CCN(CCCCNS(=O)(=O)c2cccc3c(N(C)C)cccc23)CC1.O=C(O)C=CC(=O)O [Cortexolone maleate] | 85.1 | 99.8 | 117 (inactive) | 131 (inactive)
22 | NC(N)=NN=Cc1c(Cl)cccc1Cl [Guanabenz] | 98.5 | 91.9 | 98.2 (inactive) | 118 (inactive)
23 | CCN(CC)CCCCNc1ncc2cc(-c3c(Cl)cccc3Cl)c(NC(=O)NC(C)(C)C)nc2n1 | 63.1 | 84.5 | 104 (inactive) | 115 (inactive)
24 | CC1(C)SC2C(NC(=O)COc3ccccc3)C(=O)N2C1C(=O)[O-] (stereo not given) [Pencillin V] | 100 | 101 | 87.4 (inactive) | 112 (inactive)
25 | COc1cc2c3cc1Oc1c(OC)c(OC)cc4c1C(Cc1ccc(O)c(c1)Oc1ccc(cc1)CC3N(C)CC2)N(C)CC4.Cl.Cl (stereo not given) | 90.4 | 92.2 | 104 (inactive) | 109 (inactive)

Row | Compound | cell number [1] | cell number [2] | H1.0 immunofluorescence intensity [3] | H1.0 immunofluorescence intensity [4]
26 | CCCCNC(=O)NS(=O)(=O)c1ccc(C)cc1 [Tolbutamide] | 102 ± 3.9 | 108 ± 11 | 93 (inactive) | 101 (inactive)
27 | CC(COc1ccccc1)N(CCCl)Cc1ccccc1.Cl (stereo not given) [Phenoxybenzamine hydrochloride] | 71.6 | 69.5 | 105 (inactive) | 107 (inactive)
28 | CCOc1ccccc1OCCNC(C)Cc1ccc(OC)c(S(N)(=O)=O)c1 (stereo not given) [Tamsulosin] | 98.8 | 96.7 | 97.8 (inactive) | 95.4 (inactive)
29 | NC(=S)NCCCC(N)C(=O)O (stereo not given) [Thiocitrulline] | 104 | 112 | 91.5 (inactive) | 95.7 (inactive)
30 | Cc1ccccc1/N=N/c1ccc(NC(=O)c2ccnn2C)c(C)c1 | 94.6 | 98.7 | 98.5 (inactive) | 110 (inactive)
31 | CC(C(=O)O)c1ccc(-c2ccccc2)c(F)c1 (stereo not given) [Flurbiprofen] | 98.6 | 101 | 97.4 (inactive) | 101 (inactive)
32 | CC(C)(Sc1cc(C(C)(C)C)c(O)c(C(C)(C)C)c1)Sc1cc(C(C)(C)C)c(O)c(C(C)(C)C)c1 [Probucol] | 102 | 106 | 91.9 (inactive) | 91.8 (inactive)
33 | C#CCCCCCCCCCCCCCCCC(=O)O [17-Octadecynoic acid] | 102 | 99.7 | 92.5 (inactive) | 99.4 (inactive)
34 | O=C1OC(=CBr)CCC1c1cccc2ccccc12 (stereo not given) [Bromoenol lactone] | 97.3 | 100 | 94.5 (inactive) | 112 (inactive)
35 | COc1cc2c(cc1OC)-c1[nH]nc(Nc3cccc(F)c3)c1C2 [PDGF Receptor Tyrosine Kinase Inhibitor IV] | 64.3 | 8.88 | 131 (active) | 160 (active)
36 | CC(C(O)c1ccc(O)cc1)N1CCC(Cc2ccccc2)CC1.CC(C(O)c1ccc(O)cc1)N1CCC(Cc2ccccc2)CC1.O=C(O)C(O)C(O)C(=O)O (stereo not given) [Ifenprodil tartrate] | 101 | 108 | 100 (inactive) | 96.7 (inactive)
37 | Oc1cc(O)c2c(c1)OC(c1ccc(O)c(O)c1)C(O)C2 (single isomer, unassigned; (-)) [(-)-Epicatechin] | 102 | 106 | 100 (inactive) | 89.2 (inactive)
38 | C=C[C@]1(C)C[C@@H](OC(=O)CO)[C@]2(C)[C@H](C)CC[C@]3(CCC(=O)[C@H]32)[C@@H](C)[C@@H]1O | 96.4 | 115 | 106 (inactive) | 95.9 (inactive)
39 | C1CNCCN1.COc1cc(C(O)CO)ccc1O.COc1cc(C(O)CO)ccc1O (stereo not given) [MHPG piperazine] | 100 | 108 | 106 (inactive) | 93.6 (inactive)
40 | O=NN(CCCl)C(=O)NCCCl [Carmustine] | 99 | 93.9 | 95.4 (inactive) | 89.6 (inactive)
41 | O=C(O)c1ccc(NC(=O)[C@H](CC2CCCC2)n2cnc(C(F)(F)F)c2)nc1 | 100 | 100 | 96.9 (inactive) | 106 (inactive)
42 | CCCCCC=CCC=CCCCCCCCCCCCC(=O)O [13(Z),16(Z)-Docosadienoic acid] | 100 | 109 | 104 (inactive) | 89.9 (inactive)
43 | CC(Nc1nc(N2CCCC2)nc2ccccc12)c1ccccc1 (stereo not given) [N-(1-phenylethyl)-N-[2-(1-pyrrolidinyl)-4-quinazolinyl]amine] | 83.8 | 75.1 | 123 (active) | 120 (inactive)
44 | CC(=O)c1ccc(NC2=C(Cl)C(=O)c3ccccc3C2=O)cc1 [2-(4-acetylanilino)-3-chloronaphthoquinone] | 17.7 | 8.89 | 150 (active) | 178 (active)
45 | CCN(Cc1ccccc1)C(=O)Cn1c(=O)n(C)c2cnc(-c3ccccc3)nc21 | 75.1 | 17.6 | 156 (active) | 123 (inactive)
46 | CC(=O)O.O=C(NCC1CCCCN1)c1cc(OCC(F)(F)F)ccc1OCC(F)(F)F (stereo not given) [Flecainide acetate] | 102 ± 3.6 | 101 ± 1.2 | 91.5 (inactive) | 107 (inactive)
47 | O=C1NC(=O)c2cc(Nc3ccc(F)cc3)c(Nc3ccc(F)cc3)cc21 | 93.4 | 110 | 93.4 (inactive) | 133 (inactive)
48 | COc1cc2oc(-c3ccc(O)c(O)c3)cc(=O)c2c(O)c1OC | 75 | 82 | 91.1 (inactive) | 118 (inactive)
49 | O=C1OC(=O)C2C3CCC(O3)C12 (stereo not given) [Norcantharidin] | 96 | 92.3 | 105 (inactive) | 103 (inactive)
50 | O=C(O)C1CCCNC1C(=O)O (mixture of isomers) | 108 | 110 | 96.4 (inactive) | 96.7 (inactive)
